Laboratory results from the supplement of paper PMC10105736.
Unmarked numbers belong to inactive results.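 How the source made its calls: active = MAPPIT score above the 99th percentile of random reference set scores in the same batch; inactive = at or below it.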

Key:
Test in all cases: MAPPIT interaction score (arbitrary units); higher = stronger binary interaction signal, active = hit call of the paper
CG5174 = details: MAPPIT configuration: N-N; pair source set: Curagen_high_conf
CG5662 = details: MAPPIT configuration: N-N; pair source set: screen_2
CG5708 = details: MAPPIT configuration: N-C; pair source set: screen_4
Polr3F = details: MAPPIT configuration: N-C; pair source set: screen_3
hale = details: MAPPIT configuration: N-N; pair source set: screen_1
pasi2 = details: MAPPIT configuration: N-N; pair source set: Lit-BS-16
CG5854 = details: MAPPIT configuration: N-N; pair source set: Curagen_high_conf
Zip88E = details: MAPPIT configuration: N-N; pair source set: Lit-BS-16
CG5883 = details: MAPPIT configuration: N-N; pair source set: RRS
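Further: HEK293T cells with Epo stimulation, STAT-responsive firefly luciferase reporter, fold induction versus unstimulated cells divided by the larger fold induction of two negative controls lacking either bait or prey.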

B1: rad50 (protein)
chain: MSSIESLSIQGIRSFGTYADDLQSIKFSSPVTLILGENGCGKTTVVECLKYALTGECPPGSDRGKSFVHDPKIFGLNEVLAQIKMQVRDRRGAQVSICRTMKVSKKRNKMSFETMDSTINFLTGAGQSKREKQDSLSGRSVDIDVAISDFMGVSKAIINNVLFCHQEDSSWPLDESKKLKEKFDAIFGITEYNKALDKIIKLRKEAMEELKIKEANIKHVAYLKQEMEVKTLNLQKAQRKCDAIKAQCSECEEEMKPIEARLVEIRNVEFEIGKYQAQKVEMDTKHKNCKDQISTLTLKIKKPFRGTLDELDQEISNFDQRMLEMRQKRTEVEGDLSQIKRSSVAEQEKLGTQDRKHCLAKQRHQSELACRAQLLKRVKEFCRELHIPIDCDLVEQPEKMGEVLRDIEAMIITKHCEITEIVEQNEKADRSRQVKIDELRIELTKSEQSVTAQEKQRESSKRESETLGVEIKKIETSMQDLKKLEKEINEVNELYESATKNIDQQAIKDAIARKKASIAENQIQFKKLDEQLTFLGSMAKLVAECSLKQKELDKKNQEVHRVRSRHSDHFGKLFKEPITCNYRRSMQVVYEKLRREIQELNEKANTQKLKEQSYEIKRKNLISDISRMEKELKDSEELIYQKCRSTPYDDLLERSKTTISKLQFDHGALKSSEALYKKYIQKMDEEPSCPLCHHNMTSDEACDLTSELTDEIQKLPDNITRAEKALKAEQIKYENLLQLKPTILKVKELKDSLPQKKEELKKVEELLGDSVSEYETLIALIGEPTHNMELANSMMGDMSLLDEALKDSARLTKDLDLQKGQLPASYDSSVSMDDLQAEKSKVSKELETERKELESAQNAVQQQMDALNRLREKKNSLKDRQIHLREGLQSLPQLKERLEKLNSFLTTVASEISELKAKIQPLKLNLRAAIEEKERLKKSESEKLAQLNSKYNSYKSTDHDIQRLNKEAEDYAKLDLRNEIKKLDEIIMASKDKLRKLEAEISLKTDELETIKTECSNQQTVERDLKDNRELKQLEDKEAKLRESCQVLDKQLGNLDFHSVSKEKVNLTKQRDKATVRKGELLGQLGEIHSQVNKLQREIDEPRFKESLKNFRKANYEIEVTRLCIEDLGQYRLALEWALIQFHSEKMEMINRLIREYWRKIYRGNDIDYIQVKTDEVSSDASADRRKTYNYRVVQSKNYSEIEMRGRCSAGQRVLASLIIRLALAETFSSNCGVLALDEPTTNLDRANINSLCEALNCIVEERQSQSNFMLIIITHDENFVSSLGKITSYHRVFRNEECKSVIRRVEAGPSKKALIDQ
MAPPIT interaction score (CG5174): 0.0423

B2: CG9393 (protein)
chain: MEMQLGAMLYVYKGEYGLPSIDFECLRALCLLRFTRCPMDVQTSSNPLRSGAGKLPYLQIGNQKFAGYRQIKRVLDLEGYPIDAHLSTKQKHLSTAYANWVFTNLHAYYHYFLFGEPHNFDTTTRGLYAKRTPFPFNFYYPSSYQREACDVVQVMAGFDVNDKLDKHEGDYLVVNAKKVVNLLSRKLGRKVWFFGDTYSEFDAIVYSYLAIIFKIALPNNPLQNHIKGCQNLVNFINRITKDIFRIEGYSSVKLTKTPSGTEASLTASERKFLDSELNTKIVAGVGAVLAMGAFAAWRGIYNQLTTRSSTDYDGIDYEDDEMEEGLD
MAPPIT interaction score (CG5662): 4.82 (active)

B3: H2.0 (protein)
chain: MLLHESAASMEQSMPENLSTHMYGECEVNPTLAKCPDPVNVDHELPTKESCASTTIVSTSPTSATSTTKVKLSFSVDRLLGSEPEESHRQSSSSPSTKSCCDGSILACCSFPHCFSQANAESRRFGHATLPPTFTPTSSHTYPFVGLDKLFPGPYMDYKSVLRPTPIRAAEHAAPTYPTLATNALLRFHQHQKQQHQQHHHHQHHPKHLHQQHKPPPHNSTTASALLAPLHSLTSLQLTQQQQRFLGKTPQQLLDIAPTSPAAAAAATSQNGAHGHGGGNGQGNASAGSNGKRKRSWSRAVFSNLQRKGLEIQFQQQKYITKPDRRKLAARLNLTDAQVKVWFQNRRMKWRHTRENLKSGQEKQPSAVPESGGVFKTSTPSGDGTPQEALDYSSDSCSSVDLSEQADEDDNIEINVVE
MAPPIT interaction score (CG5708): 2.81
MAPPIT interaction score (Polr3F): 2.33
MAPPIT interaction score (hale): 0.405
MAPPIT interaction score (pasi2): 2.43

B4: pip (protein)
chain: MSLNAERSYKMKLRDVENAFKYRRIPYPKRSVELIALLAISCTFFLFMHTNKLNSRLKEMEVKLQPSEFSALGLTGNHISGHDAGKHDDINTLHGTYQYLKSTGQKVGYNVHDRRSSEEQLRTPTAHGHHHDHHSHHHHMHQQEKIDGHKHKASHDKQLAVPDNKHKEDEVHYEDDEDEVEENDDDLANDVGTTDSEGFNFKADLLNNTKYAEVDFVFFNRVPKVGSQSLMELMARLGKINGFTHARNKGSAHETIVMNKQRQNDLIADLLTRPKPHIYSQHIAYINFTRFHLPKPIYINLIRDPIDRIISWHYYIRAPWYYRDMQAKLGENAIPMPSEEFMNLDLDTCVRNHDPHCTFTQMQIKNPVGDHRRQTLFFCGMNQKLCMPFNSEAAMQKAKRTVETEYAVVGTWEDTNITLSVLEAYIPRYFRNAKVAYYLGKDRLSRVNRNNVTRIVSDETRLILRKNLTNEIEFYEFCKQRLYLQYAALSHGKRFGEDDYLLVPEQQNEYNEDY
MAPPIT interaction score (CG5854): -0.136
MAPPIT interaction score (Zip88E): 0.425

B5: mRpL39 (protein)
chain: MSAATKLHKTSWCALRQLQQYRTKANFSGSSASLAKRNDLFNQEQRRQRDAVGRIDKIEVRYLGLPEDVTLVMNGNISTPFNCAQHLSEGHCKRSALALIDGSVPWDMHRPLQESCTLQLLNFHVSEPHVVNKAFWRTCSFMLGAALNRAFKPEANLQLHSFPGPNIKSGSFVHDIVLQTQNWEPGKEEMRALSAEMVKLAAQDLRIERLDVQQDLAQEMFKDSKYKSEQLPSISQQTNGRVTLYRLGDHIDISRGPMVASTSFLGKCVISAAHKVAEEGPSGAFYRIQGVALPSGFQLNHVAFGVLEERSKKPSPARLPNEPFEEQQQLQLS
MAPPIT interaction score (CG5883): -0.604
